For 5 molecules, composite z-score and z-score results are on record in PubChem BioAssay.

The nature of experiment [1]: binders of probe aFSTL3 on microarray, primary screen, stem cell growth factor project, biochemical, small-molecule microarray, fluorescence 635/667 (AID 1064).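 Note: measures binding of the biotinylated anti-FSTL3 antibody to printed compounds.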 Conditions: higher = more signal.
Experiment [2] in a line: binders from COS7 lysate, DM2A8 probe, primary screen, torsin A project, cell lysate, small-molecule microarray, fluorescence 635/667 (AID 1065). The following applies: higher = more signal, COS7 lysate expressing mutant human TOR1A.
A short description of experiment [3]: binders of probe aFGF2 on microarray, primary screen, stem cell growth factor project, biochemical, small-molecule microarray, fluorescence 635/667 (AID 1067).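 Note: measures binding of biotinylated aFGF2 protein to printed compounds on slides; z-score merges feature fluorescence and signal-to-noise across triplicate slides.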 The following applies: higher = more signal.
Experiment [4] is described as follows: binders of probe aFGF10 on microarray, primary screen, stem cell growth factor project, biochemical, small-molecule microarray, fluorescence 635/667 (AID 1071).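 Note: score merges 667 nm spot intensity and signal to noise from triplicate slides.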 Conditions: higher = more signal.
The target of experiment [5] is Neurogenic locus notch homolog protein 2 (Homo sapiens) (UniProt Q04721). Put plainly: Notch2 binders on small-molecule microarrays, primary screen, biochemical, small-molecule microarray, 635 nm fluorescence, stem cell growth factors (AID 1073). The following applies: Notch2 binding, higher = more signal.
In experiment [6] the target is Pro-neuregulin-1, membrane-bound isoform (Homo sapiens) (UniProt Q02297). The experiment is described as follows: NRG1 binders on small-molecule microarrays, primary screen, psychiatric disease protein project, biochemical, small-molecule microarray, fluorescence 635/667 (AID 1075).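 Note: score combines 667 nm spot fluorescence with signal to noise.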 Conditions: NRG1 binding, 635 nm fluorescence, higher = more signal.
Sequence of Pro-neuregulin-1, membrane-bound isoform (Homo sapiens) (Q02297 whole entry, looked up, the tested form may be a part, canonical isoform): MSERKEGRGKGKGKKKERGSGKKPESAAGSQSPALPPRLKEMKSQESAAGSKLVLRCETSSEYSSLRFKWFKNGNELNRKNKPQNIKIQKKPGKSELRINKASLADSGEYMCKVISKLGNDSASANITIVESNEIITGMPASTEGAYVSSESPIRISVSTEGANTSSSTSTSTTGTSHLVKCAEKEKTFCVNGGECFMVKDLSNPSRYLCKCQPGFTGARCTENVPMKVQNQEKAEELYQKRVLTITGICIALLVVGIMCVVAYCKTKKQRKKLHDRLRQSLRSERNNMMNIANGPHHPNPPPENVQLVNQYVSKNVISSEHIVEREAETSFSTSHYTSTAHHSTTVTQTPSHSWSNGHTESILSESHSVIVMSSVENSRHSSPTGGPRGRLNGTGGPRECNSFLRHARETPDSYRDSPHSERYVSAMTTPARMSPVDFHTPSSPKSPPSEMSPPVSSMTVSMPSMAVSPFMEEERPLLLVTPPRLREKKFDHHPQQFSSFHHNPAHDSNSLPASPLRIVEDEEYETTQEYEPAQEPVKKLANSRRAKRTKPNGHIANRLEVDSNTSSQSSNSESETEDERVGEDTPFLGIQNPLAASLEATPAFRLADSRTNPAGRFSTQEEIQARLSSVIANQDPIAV
For experiment [7], the system named is Neuregulin-1 EGF-like domain. Put plainly: binders of neuregulin-1 EGF-like domain, primary screen, biochemical, small-molecule microarray, 635 nm fluorescence (AID 1081).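 Note: binding of the protein to compounds printed on small-molecule microarray slides.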 Conditions: small-molecule microarray binding, higher = more signal.
Experiment [8] is described as follows: FRG1 promoter luciferase signal modulators, primary screen, FRG1 inhibition for FSHD, cell-based, C2C12 myotubes, firefly/Renilla luciferase, luminescence (AID 1084). Conditions: higher = more signal, called active from +8 up or from −8 down.
The nature of experiment [9]: binders of probe aFST on microarray, primary screen, stem cell growth factor project, biochemical, small-molecule microarray, fluorescence 635/667 (AID 1086).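 Note: score merges 667 nm fluorescence with signal-to-noise of each printed compound spot.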 Conditions: higher = more signal.
The nature of experiment [10]: binders of probe aHhip on microarray, primary screen, stem cell growth factor project, biochemical, small-molecule microarray, fluorescence 635/667 (AID 1087).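 Note: score merges spot fluorescence at 667nm with spot signal to noise ratio.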 Conditions: higher = more signal.
In experiment [11] the test system is PRMT1 (protein arginine N-methyltransferase 1). Put plainly: PRMT1 binders on small-molecule microarrays, primary screen, biochemical, small-molecule microarray, 635 nm fluorescence (AID 1088).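 Note: binding of Prmt1 protein to compounds spotted on small-molecule microarray slides.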 Conditions: small-molecule microarray binding, higher = more signal.
The nature of experiment [12]: yeast growth modulation, basal conditions, primary screen, YJM789 clinical isolate, OD600, 24 h (AID 1089).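 Note: growth of clinical yeast isolate S. cerevisiae YJM 789 seeded 1000 cells per well; test concentration not given here.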 The following applies: S. cerevisiae YJM789 growth, higher = more signal, called active from +8 up or from −8 down.
Experiment [13] is described as follows: fission yeast growth modulation, primary screen, strain 972, OD600, 24 h, no modulator (AID 1090).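 Note: basal condition with compound alone and no growth modifier present; test concentration not given here.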 The following applies: S. pombe 972 growth, higher = more signal, called active from +8 up or from −8 down.
A short description of experiment [14]: S. cerevisiae growth modulation with rapamycin, primary screen, strain BY4716, OD600, 96 h (AID 1091). Note: test concentration not given here. The following applies: higher = more signal, called active from +8 up or from −8 down.
Experiment [15] deals with Torsin-1A-interacting protein 2 (Homo sapiens) (UniProt Q8NFQ8). Put plainly: LULL1 binders on small-molecule microarray, primary screen, cell lysate, human LULL1 lysate, 635/667 nm fluorescence (AID 1092).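 Note: probe is lysate of COS7 cells overexpressing human LULL1; score merges per-feature 667 nm fluorescence with signal-to-noise.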 The following applies: hLULL1 lysate binding, 635 nm fluorescence, higher = more signal.
Sequence of Torsin-1A-interacting protein 2 (Homo sapiens) (Q8NFQ8 whole entry, looked up): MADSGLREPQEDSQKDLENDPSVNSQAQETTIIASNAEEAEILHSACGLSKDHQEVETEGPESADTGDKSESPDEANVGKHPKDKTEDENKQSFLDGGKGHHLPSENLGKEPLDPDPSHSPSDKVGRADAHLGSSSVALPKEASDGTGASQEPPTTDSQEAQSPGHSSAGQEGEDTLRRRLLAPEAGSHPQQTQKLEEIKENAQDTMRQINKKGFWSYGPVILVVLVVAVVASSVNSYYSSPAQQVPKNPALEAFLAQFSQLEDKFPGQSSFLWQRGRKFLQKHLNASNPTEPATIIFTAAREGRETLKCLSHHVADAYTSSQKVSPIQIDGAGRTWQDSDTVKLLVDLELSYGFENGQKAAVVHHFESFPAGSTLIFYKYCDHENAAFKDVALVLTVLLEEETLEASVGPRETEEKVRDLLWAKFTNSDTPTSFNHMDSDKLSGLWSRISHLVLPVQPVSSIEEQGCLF
The nature of experiment [16]: E. coli growth modulation, two-sided OD650, primary screen, E. coli filamentation project, strain DRC41, 24 h (AID 1093).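 Note: MC1000 strain lacking acrAB efflux and sulA so SOS filamentation is blocked; test concentration not given here.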 The following applies: OD650, 24 h, higher = more signal, called active from +8 up or from −8 down.
Experiment [17] can be described thus: small-molecule microarray binders of probe aLefty2, primary screen, biochemical, biotinylated probe, 635/667 nm fluorescence (AID 1094).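 Note: score merges spot fluorescence near 667 nm with spot signal-to-noise ratio.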 The following applies: higher = more signal.
Experiment [18] relates to Noggin (protein binding on small-molecule microarray). Put plainly: Noggin binders on small-molecule microarray, primary screen, biochemical, 635/667 nm fluorescence (AID 1095).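 Note: score merges 667 nm feature fluorescence with signal to noise over triplicate slides.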 The following applies: 635 nm fluorescence, higher = more signal.
Experiment [19] has as its target Neurogenic locus notch homolog protein 3 (Homo sapiens) (UniProt Q9UM47). Put plainly: NOTCH3 binders on small-molecule microarray, primary screen, biochemical, 635/667 nm fluorescence (AID 1096). Conditions: NOTCH3 binding, 635 nm fluorescence, higher = more signal.
The nature of experiment [20]: small-molecule microarray binders of probe aEGFR, primary screen, biochemical, biotinylated probe, 635/667 nm fluorescence (AID 1097).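 Note: probe is a biotinylated anti-EGFR antibody binding compounds printed on slides; score combines fluorescence near 667 nm and signal to noise of each spot.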 The following applies: higher = more signal.

SMILES strings stand for the structures. The source made the active and inactive calls.

Sequence of Neurogenic locus notch homolog protein 3 (Homo sapiens) (Q9UM47 whole entry, looked up): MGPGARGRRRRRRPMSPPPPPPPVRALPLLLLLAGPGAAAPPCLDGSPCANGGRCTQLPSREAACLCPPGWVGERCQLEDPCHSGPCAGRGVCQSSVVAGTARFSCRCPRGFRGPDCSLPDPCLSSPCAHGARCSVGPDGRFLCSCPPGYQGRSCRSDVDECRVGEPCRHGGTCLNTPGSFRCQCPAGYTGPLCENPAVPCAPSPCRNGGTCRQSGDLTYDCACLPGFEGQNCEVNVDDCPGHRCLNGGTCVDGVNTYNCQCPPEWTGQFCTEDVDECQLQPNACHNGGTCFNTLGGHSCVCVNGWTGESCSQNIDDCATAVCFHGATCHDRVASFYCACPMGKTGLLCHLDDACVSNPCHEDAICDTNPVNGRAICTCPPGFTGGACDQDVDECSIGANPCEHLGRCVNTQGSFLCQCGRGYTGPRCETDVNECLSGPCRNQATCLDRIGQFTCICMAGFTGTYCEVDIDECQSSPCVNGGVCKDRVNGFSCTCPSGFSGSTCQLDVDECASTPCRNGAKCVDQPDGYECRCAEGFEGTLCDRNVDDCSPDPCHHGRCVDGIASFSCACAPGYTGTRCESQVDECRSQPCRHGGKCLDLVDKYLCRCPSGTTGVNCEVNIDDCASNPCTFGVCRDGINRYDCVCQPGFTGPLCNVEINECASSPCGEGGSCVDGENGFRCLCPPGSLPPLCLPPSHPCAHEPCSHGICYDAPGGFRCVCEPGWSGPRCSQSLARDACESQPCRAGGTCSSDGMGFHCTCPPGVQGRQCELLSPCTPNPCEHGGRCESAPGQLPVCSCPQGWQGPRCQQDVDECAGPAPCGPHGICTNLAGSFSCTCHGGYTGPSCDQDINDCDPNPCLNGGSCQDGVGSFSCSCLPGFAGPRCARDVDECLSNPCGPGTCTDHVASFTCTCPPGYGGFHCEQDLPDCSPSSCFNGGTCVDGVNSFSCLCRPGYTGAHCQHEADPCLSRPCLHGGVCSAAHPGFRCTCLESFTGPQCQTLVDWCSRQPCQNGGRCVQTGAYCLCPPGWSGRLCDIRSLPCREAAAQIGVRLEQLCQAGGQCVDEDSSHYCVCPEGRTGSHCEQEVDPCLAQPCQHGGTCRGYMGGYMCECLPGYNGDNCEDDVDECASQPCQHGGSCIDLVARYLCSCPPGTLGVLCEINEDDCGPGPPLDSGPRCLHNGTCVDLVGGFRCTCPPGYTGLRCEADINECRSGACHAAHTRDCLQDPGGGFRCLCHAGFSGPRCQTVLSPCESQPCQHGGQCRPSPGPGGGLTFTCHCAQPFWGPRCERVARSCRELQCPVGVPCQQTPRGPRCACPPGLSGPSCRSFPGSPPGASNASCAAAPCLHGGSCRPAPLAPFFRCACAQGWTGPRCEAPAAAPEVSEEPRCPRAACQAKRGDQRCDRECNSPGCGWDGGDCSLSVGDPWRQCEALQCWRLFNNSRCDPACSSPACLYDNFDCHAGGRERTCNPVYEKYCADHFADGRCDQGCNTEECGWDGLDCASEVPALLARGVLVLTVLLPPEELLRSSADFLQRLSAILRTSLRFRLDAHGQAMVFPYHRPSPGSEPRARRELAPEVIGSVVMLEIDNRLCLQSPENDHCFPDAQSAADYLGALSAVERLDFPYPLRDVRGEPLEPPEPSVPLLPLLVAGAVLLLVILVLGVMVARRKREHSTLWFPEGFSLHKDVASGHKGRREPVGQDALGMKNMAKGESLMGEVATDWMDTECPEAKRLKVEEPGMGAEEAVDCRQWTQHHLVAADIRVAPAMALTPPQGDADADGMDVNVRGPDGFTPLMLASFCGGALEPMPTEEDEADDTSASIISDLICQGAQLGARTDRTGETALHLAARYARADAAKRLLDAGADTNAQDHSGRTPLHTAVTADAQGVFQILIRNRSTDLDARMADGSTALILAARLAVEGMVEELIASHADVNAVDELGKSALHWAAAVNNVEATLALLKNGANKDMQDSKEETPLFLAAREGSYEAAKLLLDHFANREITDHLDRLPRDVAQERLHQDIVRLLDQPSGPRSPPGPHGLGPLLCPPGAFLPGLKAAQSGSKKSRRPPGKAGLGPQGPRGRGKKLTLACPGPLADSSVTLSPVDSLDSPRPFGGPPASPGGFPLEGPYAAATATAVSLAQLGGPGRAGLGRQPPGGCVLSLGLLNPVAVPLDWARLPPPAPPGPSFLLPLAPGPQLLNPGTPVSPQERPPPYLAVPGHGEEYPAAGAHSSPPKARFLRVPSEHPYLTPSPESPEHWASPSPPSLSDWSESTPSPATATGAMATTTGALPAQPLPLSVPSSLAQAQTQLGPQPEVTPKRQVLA

As for `COc1ccc([Si](C)(C)[C@@H]2[C@@H](CCO)O[C@]3(C(=O)N(Cc4ccccc4)c4ccc(N5CCOC5=O)cc43)[C@H]2C)cc1`, the composite z-score in experiment [1] is -0.142; in [2], 0.682; in experiment [3], -0.0346; in [4], 0.65; in [5], 0.545; in [6], 0.69. Further, the composite z-score was 0.951 in experiment [7]; 0.152 in experiment [9]; -0.226 in experiment [10]; 1.51 in [11]; 1.78 in [15]; -0.0722 in [17]. For the same molecule, the composite z-score is 0.446 in experiment [18], 0.693 in experiment [19] and -0.14 in experiment [20]. Besides, the z-score in experiment [8] was -4.48 (inactive); in [12] it was 2.55 (inactive); in [13], -0.522 (inactive); in experiment [14], 17.5 (active); in experiment [16], 1.44 (inactive).

For the molecule `Cc1ccc(S[C@]2(C(=O)NCCN3CCOCC3)CC(=O)N(Cc3ccccc3Cl)[C@@H]2c2ccc(CO)cc2I)cc1`, the composite z-score in experiment [1] is 0.75; in [2], 1.78; in experiment [3], 0.0027; in [4], -0.142; in [5] it was -0.675; in [6] it was 1.15. For the same molecule, the composite z-score in experiment [7] was 1.04; in experiment [9] it was -0.387; in experiment [10], 0.302; in experiment [11], 0.443; in experiment [15], 2.77; in experiment [17] it was 0.508. Moreover, the results for the composite z-score in [18], in [19] and in experiment [20] were -0.064, -0.364 and -0.455, respectively. The z-score in experiment [8] was -2.03 (inactive); in experiment [12], -0.841 (inactive); in experiment [13], -3.57 (inactive); in experiment [14] it was 0.665 (inactive); in [16] it was -0.373 (inactive).

For the molecule `C=CCNC(=O)[C@@H]1[C@H]2C(=O)O[C@H](c3ccccc3)[C@H](c3ccccc3)N2[C@H](c2ccc(O)cc2)[C@@]12C(=O)N(C(=O)OCCOC)c1ccc(C#CC3=CCCCC3)cc12`, the composite z-score was -0.254 in experiment [1]; 0.467 in [2]; -0.021 in experiment [3]; 0.512 in [4]; 0.761 in experiment [5]; 1 in experiment [6]. The composite z-score was 1.17 in [7]; 0.668 in [9]; 0.951 in [10]; 1.49 in experiment [11]; 2.25 in experiment [15]; -0.156 in [17]. For the same molecule, the composite z-score in experiment [18] was 1.14; in experiment [19], 1.09; in experiment [20] it was -0.0697. Also, the z-score in [8] is 0.816 (inactive); in experiment [12], 0.675 (inactive); in [13], 0.428 (inactive); in experiment [14], 0.969 (inactive); in experiment [16], -0.633 (inactive).

Consider `NCCCCCNC(=O)[C@H]1C[C@H]2C(=O)N3CCC[C@H]3C(=O)N2[C@H]1c1cccc(OCCO)c1`, for which the composite z-score in [1] was 1.46; in [2], 0.161; in experiment [3] it was -0.0448; in experiment [4], 0.179; in experiment [5], -0.0052; in experiment [6], 1.52. Moreover, the composite z-score in [7] stood at 1.43; in [9], 0.534; in experiment [10], 0.0873; in experiment [11], 1.56; in [15] it was 3.15; in experiment [17] it was 0.767. Also, the values for the composite z-score in [18], in experiment [19] and in experiment [20] were -0.321, 0.0389 and 0.102, respectively. Besides, the z-score is 1.91 (inactive) in experiment [8]; 0.372 (inactive) in experiment [12]; -1.53 (inactive) in [13]; 0.674 (inactive) in experiment [14]; 0.0425 (inactive) in [16].

In the case of `C=C[C@@H](CO)N(Cc1ccc(OC)cc1)S(=O)(=O)c1ccc(Br)cc1`, the composite z-score in experiment [1] was -0.142; in experiment [2] it was 0.368; in [3], -0.13; in experiment [4], 0.332; in experiment [5], -0.185; in experiment [6], 0.0749. In addition, the composite z-score in experiment [7] is 0.996; in [9], -0.446; in [10], -0.134; in [11], -0.043; in experiment [15], 0.268; in experiment [17], 0.0711. The composite z-score in [18] was -0.193; in experiment [19], -0.731; in experiment [20] it was -0.0967. Moreover, the z-score in [8] is -4.18 (inactive); in experiment [12] it was -3.19 (inactive); in experiment [13] it was -6.8 (inactive); in [14], -1.92 (inactive); in [16], 2.31 (inactive).
